From PubChem BioAssay
For part of these data: Entries with a potency or affinity are not part of this list. Activity calls are given as the source filed them. Unless noted, the rule behind the calls is not given here.

system: not listed separately; experiment: inhibition of 3D7 malaria parasite growth – strain 3D7 (AID 2306);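 note: 0% = DMSO wells and 100% = chloroquine plus artemisinin control wells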; details: P. falciparum 3D7 erythrocytic growth, LDH absorbance, 72 h; at 2 µM; active compounds read high

Q: For `CN1CCN(Cc2cccc(-c3ccc4c(Nc5cc(O)c(Cl)cc5F)ccnc4c3)c2)CC1`, which growth inhibition is on record?
A: Its growth inhibition is 102% (active).

Q: For `COc1c(CN2CCOCC2)cccc1-c1cc2c(-c3ccc(C(=O)O)c(C(C)C)c3)ccnc2[nH]1`, which growth inhibition is on record?
A: Its growth inhibition is 98% (active).

Q: With `CC(=O)Nc1cccc(Nc2nccc(Nc3ccc(Oc4ccccc4)cc3)n2)c1` as the compound, how does the growth inhibition read?
A: Its growth inhibition is 101% (active).

Q: With `C#CCNC(=O)c1ccc(-c2ccnc(Nc3cccc(CCCN4CCOCC4)c3)n2)s1` as the compound, how does the growth inhibition read?
A: The growth inhibition was 82% (active).

Q: Which growth inhibition does the source give for `CN(c1ccc2c(c1)nc(NCc1ccccc1)n2C)c1ccnc(Nc2ccc(CS(C)(=O)=O)cc2)n1` here?
A: The growth inhibition was 94% (active).

Q: With `CN(C)CC(O)COc1ccc(Nc2ncc([N+](=O)[O-])c(Nc3ccccc3O)n2)cc1` (centres undefined) as the compound, how does the growth inhibition read?
A: The growth inhibition was 100% (active).

Q: Which growth inhibition does the source give for `N=C(N)c1ccc(Nc2nc(Nc3ccc(-c4ccccc4)cc3)ncc2[N+](=O)[O-])cc1` here?
A: Its growth inhibition is 99% (active).

Q: For `CC(=O)c1ccc(NC(=O)Nc2ccc(N(C)c3ccnc(Nc4cccc(CS(C)(=O)=O)c4)n3)cc2)cc1`, which growth inhibition is on record?
A: Its growth inhibition is 100% (active).

Q: For `N#Cc1cnc(Nc2ccc(Oc3ccccc3)cc2)nc1Nc1cccc(S(N)(=O)=O)c1`, which growth inhibition is on record?
A: The growth inhibition was 96% (active).

Q: With `Cc1ccc(Nc2nc3cc(Nc4ccnc(Nc5cccc(CS(C)(=O)=O)c5)n4)ccc3o2)cc1` as the compound, how does the growth inhibition read?
A: The growth inhibition was 101% (active).

Q: Which growth inhibition does the source give for `O=C(O)c1cccnc1Sc1ccc(Cl)cc1` here?
A: The growth inhibition was 100% (active).

Q: For `CC(=O)Nc1nc(C)c(-c2csc(Nc3ccc(Cl)cc3)n2)s1`, which growth inhibition is on record?
A: Its growth inhibition is 96% (active).

Q: With `COc1cccc(Nc2nccc(-c3c(-c4cccc(NC(=O)c5c(F)cccc5F)c4)nn4ccccc34)n2)c1` as the compound, how does the growth inhibition read?
A: Its growth inhibition is 98% (active).

Q: With `CN(c1ccc(NC(=O)Nc2cc(C(F)(F)F)ccc2F)cc1)c1ccnc(NCCN2CCOCC2)n1` as the compound, how does the growth inhibition read?
A: Its growth inhibition is 97% (active).

Q: Which growth inhibition does the source give for `COc1cccc(-n2ncc3c(N/N=C/c4ccc(CN(C)CCN(C)C)cc4)ncnc32)c1` here?
A: The growth inhibition was 100% (active).

Q: Which growth inhibition does the source give for `Nc1ncc(-c2cccc(F)c2)cc1-c1nc2ccc(F)cc2[nH]1` here?
A: The growth inhibition was 100% (active).

Q: Which growth inhibition does the source give for `CS(=O)(=O)Cc1cccc(Nc2ncc(Cl)c(Nc3cccnc3C(N)=O)n2)c1` here?
A: The growth inhibition was 96% (active).

Q: For `COc1c(CN2CCCC2)cccc1-c1cc2c(-c3ccc(C(=O)O)c(C(C)C)c3)ccnc2[nH]1`, which growth inhibition is on record?
A: The growth inhibition was 99% (active).

Q: Which growth inhibition does the source give for `CN(c1ccc(NC(=O)Nc2cccc(Cl)c2)cc1)c1ccnc(N)n1` here?
A: The growth inhibition was 100% (active).

Q: For `CC(=O)Nc1ccc(Nc2ncc([N+](=O)[O-])c(Nc3ccccc3C(N)=O)n2)cc1`, which growth inhibition is on record?
A: Its growth inhibition is 98% (active).

Q: Which growth inhibition does the source give for `CN(c1ccc2c(c1)nc(NCc1ccc(F)cc1)n2C)c1ccnc(Nc2ccc(CS(C)(=O)=O)cc2)n1` here?
A: Its growth inhibition is 97% (active).

Q: For `CCN(CC)CCCNc1nccc(N(C)c2ccc(NC(=O)Nc3cc(C(F)(F)F)ccc3F)cc2)n1`, which growth inhibition is on record?
A: The growth inhibition was 94% (active).

Q: Which growth inhibition does the source give for `NS(=O)(=O)c1cccc(Nc2nccc(-c3cnn4ncccc34)n2)c1` here?
A: The growth inhibition was 89% (active).

Q: With `CN1CCC(NC(=O)c2cccc(Nc3cc(Nc4cccc(Br)c4)ncn3)c2)CC1` as the compound, how does the growth inhibition read?
A: The growth inhibition was 94% (active).

Q: With `CCN(CC)CCNC(=O)c1ccc(Nc2ncc([N+](=O)[O-])c(Nc3ccccc3OC)n2)cc1` as the compound, how does the growth inhibition read?
A: Its growth inhibition is 97% (active).

Q: Which growth inhibition does the source give for `O=C(Cc1ccc(Nc2nccc(Nc3cccc4[nH]ncc34)n2)cc1)Nc1ccc(C(F)(F)F)cc1` here?
A: Its growth inhibition is 100% (active).

Q: With `Cc1ccc(S(=O)(=O)Nc2ccc(Nc3nccc(Nc4cccc5[nH]ncc45)n3)cc2)cc1` as the compound, how does the growth inhibition read?
A: The growth inhibition was 90% (active).

Q: With `Oc1cc(-c2nc(-c3ccccc3)[nH]c2-c2ccncc2)ccc1Cl` as the compound, how does the growth inhibition read?
A: Its growth inhibition is 96% (active).

Q: For `CN(c1ccc(NC(=O)Nc2cc(C(C)(C)C)on2)cc1)c1ccnc(NCCN2CCOCC2)n1`, which growth inhibition is on record?
A: The growth inhibition was 95% (active).

Q: With `COc1ccc(-c2cnn3ccc(Nc4cc(OC)c(OC)c(OC)c4)nc23)cc1OC` as the compound, how does the growth inhibition read?
A: The growth inhibition was 98% (active).

Q: With `O=C(NCCN1CCCCC1)c1cccc(Nc2nccc(Nc3ccc(Oc4ccccc4)cc3)n2)c1` as the compound, how does the growth inhibition read?
A: The growth inhibition was 99% (active).

Q: With `O=c1[nH]ccc2nc(N[C@@H]3CCNC3)nc(Nc3ccc4c(c3)S(=O)(=O)CC4)c12` as the compound, how does the growth inhibition read?
A: The growth inhibition was 100% (active).

Q: For `Cc1cc(Nc2nc(Nc3cccc(Cl)c3)nc3ccccc23)n[nH]1`, which growth inhibition is on record?
A: The growth inhibition was 103% (active).

Q: With `C(=N\Nc1nccc2sc(-c3ccccc3)cc12)/c1cccnc1` as the compound, how does the growth inhibition read?
A: The growth inhibition was 97% (active).

Q: With `Cn1nc(-c2ccc(NC(=O)Nc3ccc4ccccc4c3)c(F)c2)c2cnc(NCCN3CCOCC3)nc21` as the compound, how does the growth inhibition read?
A: The growth inhibition was 93% (active).

Q: For `Cn1cnc2c(Nc3ccncc3)nc(-c3ccc4c(c3)OCO4)nc21`, which growth inhibition is on record?
A: Its growth inhibition is 96% (active).

Q: With `Cc1ccc(O)cc1Nc1ccnc2cc(-c3cccc(CNCCS(C)(=O)=O)c3)ccc12` as the compound, how does the growth inhibition read?
A: Its growth inhibition is 99% (active).

Q: With `Fc1cc(Cl)ccc1Nc1ccnc2cc(-c3ccc(CNCCN4CCOCC4)o3)ccc12` as the compound, how does the growth inhibition read?
A: The growth inhibition was 101% (active).

Q: Which growth inhibition does the source give for `N=C(N)c1ccc(Nc2nccc(Nc3nc(-c4ccccc4)cs3)n2)cc1` here?
A: The growth inhibition was 96% (active).

molecular target: Calcium-dependent protein kinase 1 (Plasmodium falciparum (isolate 3D7)) (UniProt P62344); experiment: PfCDPK1 kinase inhibitors, biochemical, TCAMS library (AID 1159585; cut-off not given, nearly all actives have IC50 up to about 0.98 µM;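 note: inhibitors leave more ATP so luminescence rises with inhibition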); details: recombinant PfCDPK1, Kinase-Glo ATP depletion luminescence
Sequence (P62344 whole entry, looked up): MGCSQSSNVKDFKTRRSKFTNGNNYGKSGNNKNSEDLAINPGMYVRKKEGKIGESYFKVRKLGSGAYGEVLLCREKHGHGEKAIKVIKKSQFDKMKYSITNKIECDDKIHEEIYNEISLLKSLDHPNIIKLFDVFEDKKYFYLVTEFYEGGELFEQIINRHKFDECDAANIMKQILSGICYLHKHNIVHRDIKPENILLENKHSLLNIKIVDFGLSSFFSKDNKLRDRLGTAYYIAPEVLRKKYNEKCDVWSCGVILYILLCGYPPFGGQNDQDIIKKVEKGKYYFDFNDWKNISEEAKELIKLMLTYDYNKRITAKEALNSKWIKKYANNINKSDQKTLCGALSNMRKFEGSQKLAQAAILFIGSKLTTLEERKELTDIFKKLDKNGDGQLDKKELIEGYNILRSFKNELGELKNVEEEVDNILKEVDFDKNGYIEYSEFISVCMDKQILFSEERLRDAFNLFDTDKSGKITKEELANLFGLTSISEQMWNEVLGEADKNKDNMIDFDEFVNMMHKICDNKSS

Q: Which outcome does the source give for `COc1c(CN2CCOCC2)cccc1-c1cc2c(-c3ccc(C(=O)O)c(C(C)C)c3)ccnc2[nH]1` here?
A: Its outcome is “inactive”.

Q: Which outcome does the source give for `C#CCNC(=O)c1ccc(-c2ccnc(Nc3cccc(CCCN4CCOCC4)c3)n2)s1` here?
A: The outcome was “inactive”.

Q: For `CN(c1ccc2c(c1)nc(NCc1ccccc1)n2C)c1ccnc(Nc2ccc(CS(C)(=O)=O)cc2)n1`, which outcome is on record?
A: Its outcome is “inactive”.

Q: With `CN(C)CC(O)COc1ccc(Nc2ncc([N+](=O)[O-])c(Nc3ccccc3O)n2)cc1` (centres undefined) as the compound, how does the outcome read?
A: The outcome was “inactive”.

Q: With `N=C(N)c1ccc(Nc2nc(Nc3ccc(-c4ccccc4)cc3)ncc2[N+](=O)[O-])cc1` as the compound, how does the outcome read?
A: Its outcome is “inactive”.

Q: For `CC(=O)c1ccc(NC(=O)Nc2ccc(N(C)c3ccnc(Nc4cccc(CS(C)(=O)=O)c4)n3)cc2)cc1`, which outcome is on record?
A: Its outcome is “inactive”.

Q: With `N#Cc1cnc(Nc2ccc(Oc3ccccc3)cc2)nc1Nc1cccc(S(N)(=O)=O)c1` as the compound, how does the outcome read?
A: Its outcome is “inactive”.

Q: For `Cc1ccc(Nc2nc3cc(Nc4ccnc(Nc5cccc(CS(C)(=O)=O)c5)n4)ccc3o2)cc1`, which outcome is on record?
A: Its outcome is “inactive”.

Q: Which outcome does the source give for `O=C(O)c1cccnc1Sc1ccc(Cl)cc1` here?
A: The outcome was “inactive”.

Q: With `CC(=O)Nc1nc(C)c(-c2csc(Nc3ccc(Cl)cc3)n2)s1` as the compound, how does the outcome read?
A: The outcome was “inactive”.

Q: With `CN(c1ccc(NC(=O)Nc2cc(C(F)(F)F)ccc2F)cc1)c1ccnc(NCCN2CCOCC2)n1` as the compound, how does the outcome read?
A: The outcome was “inactive”.

Q: With `COc1cccc(-n2ncc3c(N/N=C/c4ccc(CN(C)CCN(C)C)cc4)ncnc32)c1` as the compound, how does the outcome read?
A: Its outcome is “inactive”.

Q: Which outcome does the source give for `Nc1ncc(-c2cccc(F)c2)cc1-c1nc2ccc(F)cc2[nH]1` here?
A: Its outcome is “inactive”.

Q: Which outcome does the source give for `CS(=O)(=O)Cc1cccc(Nc2ncc(Cl)c(Nc3cccnc3C(N)=O)n2)c1` here?
A: The outcome was “inactive”.

Q: Which outcome does the source give for `COc1c(CN2CCCC2)cccc1-c1cc2c(-c3ccc(C(=O)O)c(C(C)C)c3)ccnc2[nH]1` here?
A: The outcome was “inactive”.

Q: Which outcome does the source give for `CN(c1ccc(NC(=O)Nc2cccc(Cl)c2)cc1)c1ccnc(N)n1` here?
A: The outcome was “inactive”.

Q: For `CC(=O)Nc1ccc(Nc2ncc([N+](=O)[O-])c(Nc3ccccc3C(N)=O)n2)cc1`, which outcome is on record?
A: Its outcome is “inactive”.

Q: For `CN(c1ccc2c(c1)nc(NCc1ccc(F)cc1)n2C)c1ccnc(Nc2ccc(CS(C)(=O)=O)cc2)n1`, which outcome is on record?
A: Its outcome is “inactive”.

Q: With `CCN(CC)CCCNc1nccc(N(C)c2ccc(NC(=O)Nc3cc(C(F)(F)F)ccc3F)cc2)n1` as the compound, how does the outcome read?
A: The outcome was “inactive”.

Q: With `NS(=O)(=O)c1cccc(Nc2nccc(-c3cnn4ncccc34)n2)c1` as the compound, how does the outcome read?
A: Its outcome is “inactive”.

Q: With `CN1CCC(NC(=O)c2cccc(Nc3cc(Nc4cccc(Br)c4)ncn3)c2)CC1` as the compound, how does the outcome read?
A: Its outcome is “inactive”.

Q: Which outcome does the source give for `CCN(CC)CCNC(=O)c1ccc(Nc2ncc([N+](=O)[O-])c(Nc3ccccc3OC)n2)cc1` here?
A: The outcome was “inactive”.

Q: Which outcome does the source give for `O=C(Cc1ccc(Nc2nccc(Nc3cccc4[nH]ncc34)n2)cc1)Nc1ccc(C(F)(F)F)cc1` here?
A: The outcome was “inactive”.

Q: With `Cc1ccc(S(=O)(=O)Nc2ccc(Nc3nccc(Nc4cccc5[nH]ncc45)n3)cc2)cc1` as the compound, how does the outcome read?
A: Its outcome is “inactive”.

Q: With `CN(c1ccc(NC(=O)Nc2cc(C(C)(C)C)on2)cc1)c1ccnc(NCCN2CCOCC2)n1` as the compound, how does the outcome read?
A: The outcome was “inactive”.

Q: For `Cc1cc(Nc2nc(Nc3cccc(Cl)c3)nc3ccccc23)n[nH]1`, which outcome is on record?
A: Its outcome is “inactive”.

Q: Which outcome does the source give for `C(=N\Nc1nccc2sc(-c3ccccc3)cc12)/c1cccnc1` here?
A: Its outcome is “inactive”.

Q: For `Cn1nc(-c2ccc(NC(=O)Nc3ccc4ccccc4c3)c(F)c2)c2cnc(NCCN3CCOCC3)nc21`, which outcome is on record?
A: The outcome was “inactive”.

Q: Which outcome does the source give for `Cn1cnc2c(Nc3ccncc3)nc(-c3ccc4c(c3)OCO4)nc21` here?
A: Its outcome is “inactive”.

Q: For `N=C(N)c1ccc(Nc2nccc(Nc3nc(-c4ccccc4)cs3)n2)cc1`, which outcome is on record?
A: The outcome was “inactive”.
